Test results as given in PubChem BioAssay (NCATS).
The source made the active and inactive calls. The call rests on the fitted dose curve.

Key:
Assay in all cases: Confirmatory Screen for Target Class Profiling of Small Molecule Inhibitors of Methyltransferases (AID 1745852); on activity change, negative = inhibition: on the % scale 0 is the no-effect control and ±100 the full control effect
[1] = target: Catechol O-methyltransferase (Homo sapiens) (UniProt P21964); settings: MTase-Glo luminescence, SAH detection, recombinant enzyme; measured here: COMT max response; stronger effect = lower value
Sequence of Catechol O-methyltransferase (Homo sapiens) (P21964 whole entry, looked up): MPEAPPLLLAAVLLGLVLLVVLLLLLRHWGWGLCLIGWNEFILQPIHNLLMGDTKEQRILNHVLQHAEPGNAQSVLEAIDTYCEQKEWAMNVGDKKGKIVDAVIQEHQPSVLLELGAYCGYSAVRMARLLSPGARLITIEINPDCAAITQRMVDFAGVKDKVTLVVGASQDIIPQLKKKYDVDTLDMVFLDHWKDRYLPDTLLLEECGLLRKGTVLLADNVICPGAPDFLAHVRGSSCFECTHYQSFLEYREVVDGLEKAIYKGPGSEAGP

[2] = target: Guanidinoacetate N-methyltransferase (Homo sapiens) (UniProt Q14353); settings: MTase-Glo luminescence, SAH detection, recombinant enzyme; activity change, negative = inhibition: at 57.3 µM (top of the series) unless noted; series mostly up to 57.3 µM
[3] = target: Nicotinamide N-methyltransferase (Homo sapiens) (UniProt P40261); settings: MTase-Glo luminescence, SAH detection, recombinant enzyme; measured here: NNMT max response; stronger effect = lower value
Sequence of Nicotinamide N-methyltransferase (Homo sapiens) (P40261 whole entry, looked up): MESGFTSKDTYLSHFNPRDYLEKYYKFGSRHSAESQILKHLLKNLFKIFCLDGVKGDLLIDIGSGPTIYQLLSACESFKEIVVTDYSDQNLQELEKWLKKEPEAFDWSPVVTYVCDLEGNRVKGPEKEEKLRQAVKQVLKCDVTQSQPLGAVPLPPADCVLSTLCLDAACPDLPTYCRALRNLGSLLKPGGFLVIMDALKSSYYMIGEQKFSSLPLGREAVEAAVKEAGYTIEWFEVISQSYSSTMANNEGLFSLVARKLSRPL

[4] = target: Phenylethanolamine N-methyltransferase (Homo sapiens) (UniProt P11086); settings: MTase-Glo luminescence, SAH detection, recombinant enzyme; measured here: PNMT max response; stronger effect = lower value
Sequence of Phenylethanolamine N-methyltransferase (Homo sapiens) (P11086 whole entry, looked up): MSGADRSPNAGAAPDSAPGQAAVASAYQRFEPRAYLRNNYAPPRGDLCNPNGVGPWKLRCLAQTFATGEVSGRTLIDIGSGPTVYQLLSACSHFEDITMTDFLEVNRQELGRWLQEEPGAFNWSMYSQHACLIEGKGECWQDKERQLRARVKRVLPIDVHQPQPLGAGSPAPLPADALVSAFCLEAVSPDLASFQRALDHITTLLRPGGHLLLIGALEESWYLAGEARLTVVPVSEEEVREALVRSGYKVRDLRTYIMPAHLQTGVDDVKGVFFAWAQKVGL
Potency means the concentration at half of the fitted maximal effect.

Compound	activity [1] [%]	activity change, negative = inhibition [2]	activity [3] [%]	activity [4] [%]	Potency [2]
COc1ccc(CCN2C(=O)c3cc4occc4n3CC2(C)C(=O)NC2CCCCC2)cc1OC (stereo not given)	2.48	0%	-47.9	1.36	
O=C(NCCc1ccccc1)c1ccc(CN2C(=O)CCn3nc(-c4ccccc4)cc32)cc1	-6.47	0.906%	-28.8	-5.57	
O=C(Cn1ccc2cc(S(=O)(=O)N3CCCCC3)ccc21)NCCCN1CCCCC1	-5.54	-0.43%	-8.24	-7.19	
Cc1nn(C(=O)CCC(=O)N2CCC(Cc3nncn3CC3CC3)CC2)c2ccccc12	6.63	3.09%	-59.9	7.75	
CC(C)Cn1c(=O)c2ccccc2n2c(=O)n(CC(=O)c3cccc(Cl)c3)nc12	-9.22	-5.46%	-38.9	-8.68	
COc1ccc(OC)c(CN2CCNc3cc(-c4ccnc(C)c4)ncc3C2)c1	6.21	6.12% [at 85.7 µM]	-5.07	4.8	
CN1CCC(N2CC[C@H](c3nc4ccc(C(F)(F)F)cc4[nH]3)C2)CC1	7.98	9.6% [at 85.7 µM]	10.1	7.95	
Cc1ccc2c(c1)c(-n1cccc1)c1n2CC(C)(C(=O)NC2CCCCC2)N(Cc2ccccn2)C1=O (stereo not given)	4.89	0.484%	-16.5	0	
Cc1ccc(C)c(N2CCN(C(=O)c3ccc4c(=O)[nH]c5c(C(=O)NC(C)C)sc(=S)n5c4c3)CC2)c1	-41.7	-2.19%	-76.8	-17.9	
CC1CCN(CCCNC(=O)CCc2nnc3n(Cc4ccccc4Cl)c(=O)c4ccccc4n23)CC1	-11.4	-3.45%	-14.4	-7.41	
CCOc1cc(OCC)c2c(-c3ccccc3)cc(=O)oc2c1	-64.6		-49.7	-65.2	15.2 µM (active)
COc1ccc(CNc2cc3c(cn2)CN(C)CCN3)cc1OC	6.61	1.57% [at 85.7 µM]	0.597	7.35	
Cc1oc(C(=O)O)cc1COc1ccc2c(-c3ccccc3)cc(=O)oc2c1C	-34.8		-43.8	-32.8	27.1 µM (active)
Cc1ccc(CNC(=O)c2ccc3c(=O)[nH]c4c(C(=O)NC(C)C)sc(=S)n4c3c2)cc1	-30.2	-7.1%	-65.3	-17.2	
Cc1ccc2c(c1)c(=O)[nH]c1c(C(=O)NCc3ccc4c(c3)OCO4)sc(=S)n12	-32.7		-60.7	-35.6	17.1 µM (active)
Cc1cnc(CCNC(=O)Nc2ccc3c(c2)OCCO3)n1C1CCC1	2.74	-0.0713%	-5.7	1.37	
COC(=O)c1nc(NC(=O)Cn2nc3c(cc2=O)CCCC3)sc1C(C)C	-1.05	0.9%	-8.15	2.23	
COc1ccc(-c2n[nH]n3c2nc(=O)c2ccc(C(=O)NC(C)c4ccc(F)cc4)cc23)cc1 (stereo not given)	-18.7	-8.96%	-25	-17.7	
COc1ccc(CN2C(=O)c3cc4sccc4n3CC2(C)C(=O)NC2CCC(C)CC2)cc1OC (stereo not given)	-5.8	0.162%	-79.1	-7.08	
CN(Cc1ccccc1)C1(C(=O)NC2CCC(O)CC2)Cc2ccccc2C1 (stereo not given)	2.67	3.98%	7.08	6.38	

Compound	activity [1] [%]	activity change, negative = inhibition [2]	activity [3] [%]	activity [4] [%]	Potency [2]
CCCC1c2cccn2CCN1C(=O)Nc1ccc(Br)c(C)c1 (stereo not given)	-4.66	-2.02%	-7.57	-6.57	
CCN(CC)CCCNC(=O)CCCc1nnc2n3nc(-c4ccccc4)nc3c3ccccc3n12	-3.39	0%	-0.543	-1.05	
Cn1ccc2c(C(=O)NCCc3cnc[nH]3)nc(-c3ccc(N4CCOCC4)cc3)cc21	-6.99	-0.183% [at 85.7 µM]	2.75	-6.64	
COc1cccc(NC(=O)Cn2c(=O)oc3cc(S(=O)(=O)N4CCCC4)ccc32)c1	3.1	0.138%	4.37	-58.7	
O=C(Nc1ccc(F)c(Cl)c1)N1CCn2cccc2C1Cc1ccccc1 (stereo not given)	-2.26	1.87%	-5.36	-6.59	
O=C(CCc1nnc2n(Cc3ccccc3Cl)c(=O)c3ccccc3n12)N1CCC(N2CCCCC2)CC1	0	0.582%	-1.92	0	
COc1ccnc(-c2nnc3ccc(Nc4cc(OC)c(OC)c(OC)c4)nn23)c1	-13.7	-8.44% [at 85.7 µM]	-18	-25.6	
CCc1cc2c(cc3n2CC(C)(C(=O)NC2CCC(C)CC2)N(C(C)CCc2ccco2)C3=O)s1 (stereo not given)	-10.7	-18.6%	-6.06	-12.3	
Cc1cc(-c2nc3ccncc3[nH]2)c(C)[nH]1	-4.56	3.2% [at 114 µM]	-25.8	-11.2	
COc1ccc(-c2cc(C(=O)NCc3cccnc3)c3c(c2)N(C)CCO3)cc1OC	3.17	8.84% [at 85.7 µM]	-0.0858	-0.493	
Cc1noc(C)c1-c1cc(-c2ccc(CN(C)C)cc2)cn2cncc12	-2.27	-8.74% [at 85.7 µM]	-10.7	-3.78	
COc1cccc(N2C(=O)NC(=NC3CCCCC3)C23CCCN(CC2CCCCC2)C3)c1 (stereo not given)	-0.686	10.7%	-50.3	1.19	
CN(CCCNC(=O)Cn1ccc2cc(S(=O)(=O)N3CCCCC3)ccc21)C1CCCCC1	1.24	0.637%	-1.2	0.276	
CC(CNC(=O)c1nnn2c1c(=O)[nH]c1cc(F)ccc12)c1ccccc1 (stereo not given)	-11.1		-18.2	-15.8	0.271 µM (active)
CN1CCN(C)c2cnc(-c3cnn(Cc4ccccc4)c3)cc2C1	6.86	5.27% [at 85.7 µM]	6.62	8.78	
CCCC1c2cccn2CCN1C(=O)Nc1ccccc1Cl (stereo not given)	2		-4.51	1.09	inactive
O=C(Nc1ccc2c(N3CCCCC3)ncnc2c1)c1ccccc1C(F)(F)F	-15.7	-6.31%	-10.2	-19.5	
Cc1nccn1CCC1CCN(c2nccc(-c3ccccn3)n2)CC1	9.05	8.46%	5.85	7.66	
COc1cccc2c1OCCCN(c1cc(C3CC(O)C3)nc(N)n1)C2 (stereo not given)	5.04	6.51%	3.54	4.23	
O=C(CCCc1nnc2n3nc(-c4ccccc4)nc3c3ccccc3n12)N1CCC(N2CCCCC2)CC1	-14.2	-7.55%	-20.9	-10.5	

Compound	activity [1] [%]	activity change, negative = inhibition [2]	activity [3] [%]	activity [4] [%]	Potency [2]
CC1CCCCN1CCNC(=O)Cn1ccc2cc(S(=O)(=O)N3CCCCC3)ccc21 (stereo not given)	0.614	0%	-0.249	-1.89	
COc1ccc(-c2nc3ccccc3[nH]2)cc1	-76.2		-74.3	-79.7	15.2 µM (active)
Cc1cnc(CCNC(=O)c2n[nH]c(=O)c3ccccc23)n1C1CCCCC1	-2.57	5.31%	-0.405	-2.34	
COc1ccc(CCN2C(=O)c3ccc(-c4ccco4)n3CC2(C)C(=O)NC2CCCC2)cc1OC (stereo not given)	-9.3	-6.46%	-65.9	-5.82	
COc1cccc(CN2C(=O)c3nc4ccccc4n3CC2(C)C(=O)NC2CCC(C)CC2)c1 (stereo not given)	-5	0.902%	-42.5	-8.56	
Cc1ccc(Cn2c(=O)c3ccccc3n3c(CCC(=O)N4CCC(N5CCCCC5)CC4)nnc23)cc1	-6.25	-4.42%	-14.2	-2.33	
Oc1ccc(NCCN2CCCC2)cc1	-10.9	-14.6% [at 114 µM]	-12.3	-7.62	
Cc1nc(NC(=O)C2CC(=O)N(c3n[nH]c4cc(Br)ccc34)C2)sc1C (stereo not given)	11.1	3.17%	-94.1	7.69	
COc1ccc(CCNC(=O)c2ccc(CN3C(=O)CCn4nccc43)cc2)cc1OC	-29.4		-12.4	-27	24.1 µM (active)
CCN1CCN(c2nc3c(S(=O)(=O)c4ccc(Br)cc4)nnn3c3ccccc23)CC1	1.75	2.08%	-1.61	-3.25	
CCN(CC)CCCNC(=O)CCc1nnc2n(Cc3ccc(F)cc3)c(=O)c3ccccc3n12	2.05	0%	-4.75	1.85	
Cc1c(O)cc(O)c2c(=O)c(O)c(-c3ccc(O)c(O)c3)oc12	-46.7		-19.4	-17.7	24.1 µM (active)
Cn1c(=O)n(C)c2cc(S(=O)(=O)N3CCN(C4CCCCC4)CC3)c(Cl)cc21	-1.77	2.61%	-10.5	-13.7	
O=c1c2ccccc2n2c(-c3ccc(F)c(F)c3)nnc2n1Cc1ccccc1Cl	-2.11	0%	-2.95	-3.63	
Cc1cccc(-c2nnc3n(CCc4ccccc4)c(=O)c4ccccc4n23)c1	-4.01		-11.5	-10	inactive
O=C(c1cc(-c2ccccc2)n[nH]1)N1CCc2c(nc(-c3ccccc3)[nH]c2=O)C1	4.33	7.17%	3.92	5.63	
c1ccc(CNc2cc(-c3cc(N4CCCCC4)ncn3)c3cc[nH]c3n2)nc1	-16.9	-13.9%	-28.9	-32	
CC(C)CCn1c(=O)c2ccccc2n2c(CCC(=O)N3CCN(c4ccccc4F)CC3)nnc12	1.06	0%	-60.1	-4.6	
Cc1ccc(Cn2c(=O)c3ccccc3n3c(CCC(=O)NCCCN4CCC(C)CC4)nnc23)cc1	0	0%	-6.98	0	
COc1cccc([C@H]2Nc3ccc(S(=O)(=O)Nc4ccc(C)cc4C)cc3[C@H]3C=CC[C@H]32)c1	-17.4		-21.2	-27.1	27.1 µM (active)
